This is an account of results in PubChem BioAssay (NCATS).

Where “and” joins values, the source holds several entries; their conditions need not be identical. Equal values may be shown once. Records with an inconclusive call do not appear. Entries that show only a call come without a potency. A number with no mark means an inactive call. Calls of active or inactive are those of the source. Calls come from the whole dose curve; as a rule, active = well fitted cell-killing curve with a large enough effect; inconclusive = small, poorly fitted or top-dose-only effect, or effect the other way; inactive = no such curve, though single readings can be large or run the other way.
Potency is the fitted concentration of half-maximal effect.

This assay in a line: Viability qHTS for spleen associated tyrosine kinase inhibitor (SYKi) naive MV4-11 cells (AID 1963823). Note: nearly all actives have a fitted effect of over 40% in size. Conditions: MV4-11 AML viability, CellTiter-Glo luminescence, 72 h; series mostly up to 45 µM. An outline of the steps:
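Luminescence from CellTiter-Glo, developed 10 min at room temperature, gave viability of MV4-11 cells never exposed to SYK inhibitor. Cells (500/well) had been incubated with compounds for 72 hr under standard culture conditions.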
`C=C1C[C@]23C[C@H]1CC[C@H]2[C@@]12C=C[C@H](O)[C@@](C)(C(=O)O1)[C@H]2[C@@H]3C(=O)O`: the Potency entry is “inactive”.
Consider `C[C@@H]1O[C@@H](O[C@@H]2[C@@H](O)[C@@H](O[C@]3(CO)O[C@H](CO)[C@@H](O)[C@@H]3OC(=O)/C=C/c3ccc(O)cc3)O[C@H](CO)[C@H]2OC(=O)/C=C/c2ccc(O)cc2)[C@H](O)[C@H](O)[C@H]1O[C@@H]1O[C@@H](C)[C@H](O[C@@H]2OC[C@](O)(CO)[C@H]2O)[C@@H](O)[C@H]1O`, for which the viability (% of control) was 90% [at 9.25 µM].
On to `COC(=O)C1=COC(OC2OC(CO)C(O)C(O)C2O)C2C(COC(=O)/C=C/c3ccc(O)cc3)C(O)C(O)C12` (stereo not given), for which the Potency result is “inactive”.
On the same count and under the same terms, as for `C/C=C(/C=C(C)/C=C/C=C/C=C(\C)C(=O)C12OC1C(O)(CCO)NC2=O)C(=O)OC` (stereo not given), the figure is 8.93 µM (active).
Still for that read-out and setting: as for `CC[C@H]1OC(=O)[C@H](C)[C@@H](O[C@H]2C[C@@](C)(OC)[C@@H](O)[C@H](C)O2)[C@H](C)[C@@H](O[C@@H]2O[C@H](C)C[C@H](N(C)C)[C@H]2O)[C@](C)(O)C[C@@H](C)/C(=N/OCOCCOC)[C@H](C)[C@@H](O)[C@]1(C)O`, the entry is “inactive”; as for `CC(=O)NC1CC(=O)C23C(=O)NC(Cc4c[nH]c5ccccc45)C2C(C)=C(C)C(O)C3/C=C/CC(C)/C=C(/C)C(O)C1O` (stereo not given), “inactive”; as for `O=c1[nH]cnc2c([C@@H]3N[C@H](CO)[C@@H](O)[C@H]3O)c[nH]c12`, “inactive”.
The same measure, in the same setting: the value for `COc1c(C)c(C(=O)c2ccc(N)c(C(=O)O)c2)n2ccccc12` was “inactive”.
As for `CC(CC(C)O[C@@H]1O[C@H](CO)[C@@H](O)[C@H](O)[C@H]1O)OC(=O)/C=C/c1ccc(O)cc1` (stereo not given in full), the Potency entry was “inactive”.
With `CC1(C)CC[C@]2(C(=O)O[C@@H]3O[C@H](CO)[C@@H](O)[C@H](O)[C@H]3O)CC[C@]3(C)C(=CCC4[C@@]5(C)CC[C@H](O[C@@H]6O[C@H](C(=O)O)[C@@H](O)[C@H](O)[C@H]6O)C(C)(C)C5CC[C@]43C)C2C1` (stereo not given in full), the viability (% of control) was 91.3% [at 9.25 µM].
On to `C[C@H](/C=C/[C@@]1(O)[C@H](C)CC(=O)CC1(C)C)O[C@@H]1O[C@H](CO[C@@H]2OC[C@@H](O)[C@H](O)[C@H]2O)[C@@H](O)[C@H](O)[C@H]1O`, for which the Potency result was “inactive”.
Still for that read-out and setting: as for `N#Cc1cc(-c2n[nH]c(-c3ccncc3)n2)ccn1`, the entry is “inactive”.
Still for that read-out and setting: the value for `CC[N+]1(C/C2=C/CCCCCC2)CCC(NC(=O)C2c3cc(Cl)ccc3Oc3ccc(Cl)cc32)CC1` (stereo not given) was 6.51 µM (active); that for `O=C(O)CCc1cc2ccoc2cc1O[C@@H]1O[C@H](CO[C@@H]2OC[C@](O)(CO)[C@H]2O)[C@@H](O)[C@H](O)[C@H]1O` was “inactive”; that for `N#Cc1ccc2ncnc(NCCc3ccccc3)c2c1` was 8.2 µM (active).
On the same count and under the same terms, the value for `COc1c(C)c(OCC(O)C(C)(C)O)cc2c1COC2=O` (stereo not given) was “inactive”; that for `CC1=C2C(=O)C=C(CO[C@@H]3O[C@H](CO)[C@@H](O)[C@H](O)[C@H]3O)[C@@H]2[C@H]2OC(=O)[C@H](C)[C@@H]2CC1` was “inactive”.
Turning to `CC1(C)CC[C@]23CO[C@@]4(CCC5[C@@]6(C)CC[C@H](O[C@@H]7OC[C@H](O[C@@H]8O[C@H](CO)[C@@H](O)[C@H](O)[C@H]8O)[C@H](O)[C@H]7O[C@@H]7O[C@H](CO)[C@@H](O[C@@H]8O[C@H](CO)[C@@H](O)[C@H](O)[C@H]8O)[C@H](O)[C@H]7O)[C@@](C)(CO)C6CC[C@@]5(C)[C@]4(C)C[C@H]2OC2OCC(O)C(O)C2O)C3C1` (stereo not given in full), the Potency was 1.95 µM (active).
The same measure, in the same setting: the value for `CC1CCC2(C(=O)OC3OC(CO)C(O)C(O)C3O)CCC3(C(=O)O)C(=CCC4C5(C)CCC(OC6OC(C)C(O)C(O)C6O)C(C)(C)C5CCC43C)C2C1C` (stereo not given) was “inactive”; that for `C=C1C(=O)OC2/C=C(\CO)CC/C=C(\C=O)C(OC)C(OC(=O)C(C)CC)C12` (stereo not given) was 10 µM (active); that for `C=C(C(=O)O)[C@H]1C[C@]2(C)C(=O)CC[C@]23O[C@H]1C[C@@H]3C` was “inactive”.
Same read-out and setting: as for `COC(=O)c1cc(OC)c(O[C@@H]2O[C@@H](C)[C@H](O)[C@@H](O)[C@H]2O)c(OC)c1`, the entry is “inactive”.
Same read-out and setting: the value for `CC[C@@H]1C[C@]1(NC(=O)[C@@H]1C[C@@H]2CN1C(=O)[C@H](C(C)(C)C)NC(=O)OCC(C)(C)CCCCc1cccc3c1CN(C3)C(=O)O2)C(=O)NS(=O)(=O)C1CC1` was 20.6 µM (active); that for `CC1(C)CC2C(C1)C(C)(O)C13CC1(COC3=O)C2O` (stereo not given) was “inactive”.
With `CN1CCN(c2nc(C3=C(c4c[nH]c5ccccc45)C(=O)NC3=O)c3ccccc3n2)CC1`, the Potency was 206 nM (active) and 833 nM (active).
Turning to `CC(=O)O[C@@H]1C[C@@H](OC(C)=O)C(C)(C)/C=C/[C@H](C)[C@H](OC(C)=O)[C@@]2(O)C[C@H](C)[C@H](OC(=O)c3ccccc3)[C@@H]2/C=C/1C`, the Potency is 0.968 µM (active).
The same measure, in the same setting: as for `CC(C)CC(=O)O[C@@H]1OC=C(CO[C@@H]2O[C@H](CO[C@@H]3O[C@H](CO)[C@@H](O)[C@H](O)[C@H]3O)[C@@H](O)[C@H](O)[C@H]2O)[C@H]2C[C@H](O)[C@@H](CO)[C@@H]12`, the entry is “inactive”; as for `Cn1cc(C2=C(c3coc4ccccc34)C(=O)NC2=O)c2cc(Br)ccc21`, 14.6 µM (active).
With `Nc1nc2c(nc(Br)n2[C@@H]2O[C@@H]3COP(=O)(O)O[C@H]3[C@H]2O)c(=O)[nH]1`, the Potency entry was “inactive”.
Consider `C=C[C@H]1[C@H](O[C@@H]2O[C@H](CO)[C@@H](O)[C@H](O)[C@H]2O)OC=C2C(=O)N3Cc4c([nH]c5ccccc5c4=O)[C@@H]3C[C@H]21`, for which the Potency entry is “inactive”.
The same measure, in the same setting: as for `CCCc1[nH]nc2c1C(c1cc(Cl)cc(Cl)c1O)C(C#N)=C(N)O2` (stereo not given), the figure is 16.4 µM (active).
Still for that read-out and setting: the value for `CC1=C(C)C(=O)OC(C(C)C2CCC3C4CC=C5CC(OC6OC(COC7OC(CO)C(O)C(O)C7O)C(O)C(O)C6O)CC(O)C5(C)C4CCC23C)C1` (stereo not given) was “inactive”; that for `COc1cc(C(=O)OCCCN2CCCN(CCCOC(=O)c3cc(OC)c(OC)c(OC)c3)CC2)cc(OC)c1OC` was 21.1 µM (active).
On the same count and under the same terms, the value for `CC(=C\C(C)O)/C=C(\C)C(=O)CC1CC(CC(N)=O)CC(=O)O1` (stereo not given) was “inactive”.
Take `c1ccc(Cc2ncc3c(n2)CCNCC3)cc1`: the Potency entry is “inactive”.
The same measure, in the same setting: the value for `OC[C@H]1O[C@@H](Oc2cc(O)c3c(c2)O[C@@H](c2ccc(O)cc2)[C@H](O)C3)[C@H](O)[C@@H](O)[C@@H]1O` was “inactive”; that for `NCc1ccc(Nc2ncc(F)c(Nc3ccccc3)n2)cc1` was 0.651 µM (active); that for `C=C1[C@@H]2CC[C@@]3(C)[C@H](c4ccoc4)OC(=O)C[C@]13O[C@H]1CC(=O)C(C)(C)[C@H](CC(=O)OC)[C@]12C` was “inactive”.
Regarding `CNc1nc(Cc2ccccc2)nc2c1CCNC[C@@H]2C`, the Potency result was “inactive”.
Same read-out and setting: as for `C=C[C@H]1C(O[C@@H]2O[C@H](CO)[C@@H](O)[C@H](O)[C@H]2O)OC=C2C(=O)N3CCc4c([nH]c5ccccc45)C3CC21` (stereo not given in full), the entry is “inactive”.
